Measured values taken from the supplement of paper PMC6089552.
In all, about 3,200 compounds went through this assay and about 300 (9.4%) showed activity. This excerpt belongs to a sample that is enriched for actives.

Tested on: A673/TR/shEF
Assay: cell viability (LOESS-normalised, relative to median of negative controls) (log2 ratio); higher = more viable cells (less compound effect), active = hit call of the paper (over 3 MAD below the median)
Conditions: treatment time: 72 h
Method in brief: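 Doxycycline, present or absent from 24 h before compounds, was used to induce EWS-FLI1 shRNA knockdown in A673/TR/shEF Ewing sarcoma cells at 1,500 per well in 384-well plates. Cells then received library compounds at two or more concentrations, or DMSO controls, for three days. Viability was measured by CellTiter-Glo luminescence on an Envision reader, and per-plate LOESS correction, division by the negative-control median and log2 transformation followed.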

[1] = 0.25 µM, library screen: screen1, EWS-FLI1 expression: high (no doxycycline)
[2] = 0.25 µM, library screen: screen1, EWS-FLI1 expression: low (doxycycline-induced shRNA knockdown)
[3] = 2.5 µM, library screen: screen1, EWS-FLI1 expression: high (no doxycycline)
[4] = 2.5 µM, library screen: screen1, EWS-FLI1 expression: low (doxycycline-induced shRNA knockdown)
[5] = 0.25 µM, library screen: screen2, EWS-FLI1 expression: high (no doxycycline)
[6] = 0.25 µM, library screen: screen2, EWS-FLI1 expression: low (doxycycline-induced shRNA knockdown)
[7] = 2.5 µM, library screen: screen2, EWS-FLI1 expression: high (no doxycycline)
[8] = 2.5 µM, library screen: screen2, EWS-FLI1 expression: low (doxycycline-induced shRNA knockdown)

Measured: cell viability (log2)

COC(=O)c1c(C)c2c(c(C)c1OC(C)=O)OC(=O)c1c(C)c(Cl)c(OC(C)=O)c(Cl)c1O2
inactive: [1] 0.0638 | [2] 0.0229 | [3] 0.0457 | [4] -0.0376

C/C1=C2N=C(/C=C3N=C(/C(C)=C4\[N-]C(C(CC(N)=O)C4(C)CCC(=O)NCC(C)OP(=O)([O-])OC4C(CO)OC(n5cnc6cc(C)c(C)cc65)C4O)C4(C)N=C1C(CCC(N)=O)C4(C)CC(N)=O)C(CCC(N)=O)C\3(C)C)C(CCC(N)=O)C/2(C)CC(N)=O.[Co+3] (configuration not stated)
inactive: [1] -0.0019 | [2] 0.0391 | [3] 0.0729 | [4] 0.0491

COc1cc(CN2CCN(Cc3cccc(Cl)c3)CC2)c([N+](=O)[O-])cc1OC
inactive: [1] 0.103 | [2] 0.0472 | [3] 0.18 | [4] 0.111

CCc1c(C)c(C#N)c2nc3ccccc3n2c1N1CCN(C)CC1
inactive: [1] 0.145 | [2] 0.157 | [3] 0.118 | [4] 0.0375

N#C/C(=C\c1c[nH]c2ccccc12)C(=O)c1ccc(O)c(O)c1
inactive: [5] 0.155 | [6] 0.0215 | [7] 0.202 | [8] 0.127

N#C/C(=C\c1ccc(O)c(O)c1)C(=O)NCCCNC(=O)/C(C#N)=C/c1ccc(O)c(O)c1
inactive: [5] 0.153 | [6] 0.132 | [7] 0.199 | [8] 0.0575

COc1cc(/C=C(\C#N)C(=O)c2ccc(O)c(O)c2)cc(I)c1O
inactive: [5] 0.152 | [6] 0.068 | [7] 0.173 | [8] -0.0106

N#C/C(=C\c1ccc(O)c(O)c1)C(=O)c1ccc(O)c(O)c1
active: [5] -0.567 | [6] -0.546 | [7] -2.72 | [8] -2.83

N#C/C(=C\c1ccc(O)c(O)c1)C(N)=O
active: [3] -0.381 | 25 µM, library screen: screen1, EWS-FLI1 expression: high (no doxycycline) -0.224
inactive: 0.025 µM, library screen: screen1, EWS-FLI1 expression: high (no doxycycline) 0.246 | 0.025 µM, library screen: screen1, EWS-FLI1 expression: low (doxycycline-induced shRNA knockdown) 0.0278 | [2] 0.0878 | [4] 0.0598 | 25 µM, library screen: screen1, EWS-FLI1 expression: low (doxycycline-induced shRNA knockdown) 0.125
0.319: [1]

c1coc(CN2CCN(Cc3ccc4ccccc4c3)CC2)c1
inactive: [1] 0.0477 | [2] 0.0071 | [3] 0.142 | [4] 0.0832

COc1ccc2c(c1)CCC1C2CCC2(C)C1C[C@@H](O)[C@@H]2O (some centres not stated)
inactive: [1] 0.105 | [2] 0.0162 | [3] 0.204 | [4] -0.0118

OC[C@H]1O[C@@H](n2cnc3c(NCCc4ccccc4)ncnc32)C(O)[C@H]1O (some centres not stated)
inactive: [5] 0.15 | [6] 0.163 | [7] 0.0914 | [8] 0.0608
